# From PubChem BioAssay
# RORgamma inh – inhibitors of mouse ROR gamma transcriptional activity | P51450 | Drosophila S2 Gal4-RORgamma UAS-luciferase reporter, 20 h | Potency, µM (top dose mostly 53.6 µM), for the others: at the highest dose activity change, negative = inhibition, usual class: inhibitors | hit rate 5.4% among 310,000; further: nearly all actives have a fitted effect of over 60% in size
# Target sequence (P51450 whole entry, looked up, the tested form may be a part): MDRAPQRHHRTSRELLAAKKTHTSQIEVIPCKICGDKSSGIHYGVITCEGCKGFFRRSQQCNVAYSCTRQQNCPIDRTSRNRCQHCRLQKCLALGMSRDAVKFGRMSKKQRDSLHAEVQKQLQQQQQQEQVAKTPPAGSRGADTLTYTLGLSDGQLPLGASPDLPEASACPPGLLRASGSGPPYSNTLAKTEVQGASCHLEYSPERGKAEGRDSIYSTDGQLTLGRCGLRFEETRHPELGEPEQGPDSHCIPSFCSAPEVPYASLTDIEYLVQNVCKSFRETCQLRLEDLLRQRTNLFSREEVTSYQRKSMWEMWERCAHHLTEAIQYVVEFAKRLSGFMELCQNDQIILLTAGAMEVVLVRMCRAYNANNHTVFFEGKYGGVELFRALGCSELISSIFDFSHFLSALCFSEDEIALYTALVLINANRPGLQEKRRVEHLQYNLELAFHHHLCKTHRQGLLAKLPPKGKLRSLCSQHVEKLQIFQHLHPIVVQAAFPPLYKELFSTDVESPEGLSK
#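 Schneider cells (Drosophila), stable Gal4 DBD–ROR gamma + UAS-luc; 1 hr cmpd preincubation; Cu2+ induction 700 uM final; 20 hr ambient; luminescence.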
# Sfp PPTase inh – Sfp phosphopantetheinyl transferase inhibition | Biochemical Sfp PPTase activity, qHTS | Potency, µM, without a hit: largest response in the series, negative = inhibition, hits mostly inhibitors | Q9F4F7 | hit rate 3.5% among 310,000;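 further: the enzyme is Sfp with the accession as filed and its product quenches rhodamine fluorescence; 0% = enzyme reaction without inhibitor and -100% = no enzyme wells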
#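 Sfp 15 nM + cpd, 15 min RT; start w/ rhodamine-CoA 5 uM, BHQ-2-YbbR 12.5 uM (final); 50 mM Hepes pH 7.6, 10 mM MgCl2, 0.01% NP-40, 0.01% BSA; read 525/598 nm at 0 and 30 min.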
# ALDH1A1 inh – ALDH1A1 (human) enzyme inhibition | AID 1030 | Potency, µM (titrated, usually from 75.3 µM), inactives show at the highest dose activity, negative = inhibition, actives largely listed as inhibitors | P00352 | hit rate 7.3% among 220,000 | Purified ALDH1A1, NADH fluorescence, propionaldehyde substrate; active means well fitted inhibition curve with a large enough effect, not every such curve was filed as active; inconclusive means small, poorly fitted or top-dose-only effect, or another doubt; inactive means no such curve, though single readings can be large or run the other way;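 further: plate controls were no enzyme wells and a reference inhibitor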
# Gal4-VP16 FLuc – Gal4-VP16 reporter inhibition counter-screen; Drosophila S2 Gal4-VP16 UAS-luciferase, luminescence, 20 h; Potency, µM (titrated, usually from 53.6 µM), inactives show top-dose activity, negative = inhibition, usual class: inhibitors; hit rate 3.5% among 310,000; AID 2546;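 further: Gal4-VP16 expression switched on by copper sulfate through the metallothionein promoter; nearly all actives have a fitted effect of over 50% in size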
# PLK1 PBD block – blocks phosphopeptide binding to human PLK1 polo-box domain | AID 720504 | Potency, µM, for inactives: max response, negative = inhibition, hits mostly inhibitors | hit rate 2.8% among 360,000 | Plk1 PBD binding of FITC phosphopeptide, fluorescence polarization | P53350; further: series mostly up to about 57 µM; nearly all actives have a fitted effect of over 65% in size
# Starred values were filed as active, the others as inactive; ? = inconclusive; . = not tested or not shown; [ ] = dose if it differs, or a comment. Compounds with a hit are over-represented: about 12% of the library has one in this group of screens. Unless noted, the call rests on the fitted dose curve; in most records, active means well fitted curve in the direction sought with a large enough effect; inconclusive means small, poorly fitted or top-dose-only effect, or another doubt; inactive means no such curve, though single readings can be large; an effect the other way counts as inactive or inconclusive. Unless noted, on the % scale 0 is the no-effect control and ±100 the full control effect; potency means the concentration at half of the fitted maximal effect.
SMILES,RORgamma inh,Sfp PPTase inh,ALDH1A1 inh,Gal4-VP16 FLuc,PLK1 PBD block
CCN(CC)CCn1c(=S)[nH]c2cc3c(cc2c1=O)OCO3,-41.2%,79.4µM*,9.8%,-2.7%,-24.5%
C/C(=N\NC(=O)c1cccs1)c1cccnc1,-5.9%,11.4%,7.3%,-0.6%,21.2µM*
Oc1ccc(C[C@H]2CNC(=S)N2CC2CCCN2C[C@H](Cc2ccc(O)cc2)N2C[C@H](Cc3ccc(O)cc3)N(CC3CCCCCC3)C2=S)cc1 (stereo not given in full),.,.,.,.,1.3%
Fc1ccc(-c2nc3ccc(Cl)cn3c2Cc2cccc(F)c2)cc1,.,.,.,.,-6.0%
OCCOCCOCCO,-1.6%[10 µM],14.4%,.,0.8%,.
COc1ccc(/C=C/C(=O)NCCc2ccc(S(N)(=O)=O)cc2)cc1,-11.5%,9.6%,10µM*,-3.6%,-0.5%
CC(Sc1nnc2ccccn12)C(N)=O (stereo not given),3.1%,10.8%,11.8%,2.0%,2.9%
Clc1ccc(CSc2ccc(-c3ccco3)nn2)cc1,17.6%,56.2µM*,-5.2%,?,-7.4%
O=C(NC(=S)Nc1ccccn1)c1cncc(Br)c1,7.94µM*,3.5%,-3.8%,7.94µM*,-24.4%
Cc1nc2c(-c3ccc(F)cc3)c(C)[nH]n2c(=O)c1Cl,11.2µM*,13.6%,.,11.2µM*,-16.7%
CC(=O)Nc1nc(-c2ccc([N+](=O)[O-])cc2)cs1,?,17.1%,3.6%,-3.4%,-3.3%
CCC/C=C1/CCCOC(C(=O)NCC2CC2)(C(F)(F)F)C1 (stereo not given),-12.1%,9.6%,.,6.3%,.
COc1ccc(CNc2ccnc(-c3ccccc3CN(C)C)n2)c(OC)c1,-12.9%,-2.1%,0.3%,5.0%,.
CC(=O)N/C(=N\c1nc(C)cc(C)n1)Nc1ccc2ccccc2c1,-34.3%,-2.3%,.,?,0.3%
Cn1cc(-c2nc3cnc(OCc4ccccc4)nc3n(CCC#N)c2=O)c2ccccc21,-19.6%,1.2%,41.3%,6.9%,.
O=C1CCC([N+](=O)[O-])C(c2cc(Br)ccc2F)N1 (stereo not given),2.1%,10.6%,.,-2.1%,-1.9%
Oc1ccc(N2CCN(C(c3ccccn3)c3nnnn3C3CCCC3)CC2)cc1 (stereo not given),-20.3%,17.8µM*,25.1µM*,1.8%,-4.7%
COc1cccc(/C=N/Nc2nc3ccccc3[nH]2)c1O,0.708µM*,-9.3%,.,2.24µM*,3.3%
COc1ccc(CN2CC(=O)N(c3cc(Cl)ccc3C)C2=S)cc1OC,12.4%,-7.8%,.,9.7%,-25.1%
CCCN1C(=O)SC(CC(=O)Nc2ccccc2)C1=O (stereo not given),-11.2%,-11.3%,20µM*,3.4%,-10.3%
CCOC(=O)c1c(/N=C/C2C(=O)CCCC2=O)sc(C)c1C,3.9%,-12.2%,?,-10.3%,-6.1%
C=CCn1c(SCC(=O)NCCOC)nc2scc(-c3ccco3)c2c1=O,0.3%,10µM*,7.94µM*,-4.1%,?
CCc1ccccc1Nc1nc2ccccc2[nH]1,.,.,.,.,5.9%
O=C(NC(c1ccccc1)c1ccccc1)c1ccc(=O)[nH]n1,-4.8%,3.3%,4.47µM*,6.5%,23.8µM*
O=C(O)[C@@H]1[C@@H](C(=O)NCc2ccccn2)[C@@H]2C=C[C@@H]1O2,.,.,-9.2%[13.5 µM],.,.
SMILES,RORgamma inh,Sfp PPTase inh,ALDH1A1 inh,Gal4-VP16 FLuc,PLK1 PBD block
CCC(=O)Nc1nc2cc(OC)ccc2s1,-6.5%,17.0%,8.0%,?,-8.6%
Cn1c2ccccc2c(=O)c2ccc(C#CC3(O)CCCCC3)cc21,?,11.0%,.,-61.5%,-11.4%
CC(C)CN1CCC2(CC1)CCN(C(=O)c1cccc(F)c1)CC2,-1.9%,28.1%,2.3%,-2.6%,.
O=C(O)C1Nc2c(O)cc(Cl)c([N+](=O)[O-])c2C2C=CCC12 (stereo not given),10µM*,56.2µM*,12.6µM*,-7.6%,2.99µM*
CN1CCN(c2ccc(Cl)cc2NS(=O)(=O)c2ccccc2Cl)CC1,-5.9%,-10.2%,14.1µM*,2.2%,26.7µM*
Cc1nc(N2CCC(C)CC2)c2c(C)c(C(=O)Nc3cccc(C(F)(F)F)c3)sc2n1,1.7%,22.5%,?,-4.3%,-12.1%
O=C(N/N=C/c1c(O)ccc2ccccc12)c1ccc(CO)nc1,3.98µM*,13.1%,.,6.31µM*,37.8%
COc1ccc(CNC(=S)Nc2cc(OC)ccc2OC)cc1,17.8µM*,13.5%,?,?,-1.0%
CSCC[C@H](NC(=O)[C@H](Cc1ccccc1)NC[C@@H](NC[C@@H](N)CS)C(C)C)C(=O)O,22.9%,-23.6%,-10.5%,1.2%,.
COc1ccc(NC(=S)NCc2ccco2)c(OC)c1,10µM*,0.6%,12.0%,3.8%,-8.4%
COc1cc(/C=N/NC(=S)Nc2cccc(S(=O)(=O)N(C)C)c2)ccc1O,3.55µM*,9.8%,-1.1%,3.55µM*,-9.0%
CC1(C)CC(=O)C(CS(=O)(=O)c2ccccc2)=C(O)C1,-5.9%,50.1µM*,.,3.2%,?
CCN(CC)S(=O)(=O)c1ccc(C(=O)Nc2nnc(CSC)o2)cc1,1.12µM*,-25.2%,-4.3%,3.98µM*,-7.8%
COC(=O)[C@H](Cc1ccccc1)NC(=O)[C@@H](C)CO,10.2%[10 µM],2.6%,?,-5.1%[10 µM],.
CCc1ccccc1NC(=S)N(Cc1ccc(OC)cc1)CC1CCC(C(=O)O)CC1 (stereo not given),-30.8%,0.8%,-6.6%,2.5%,-18.8%
CN(CC(=O)Nc1ccccc1C(F)(F)F)C(=O)c1cc([N+](=O)[O-])ccc1N1CCOCC1,-6.3%,10.9%,.,8.2%,-2.2%
Cc1cc(Cl)nc2c(C(C)C)cccc12,-0.7%,18.9%,-4.0%,-3.1%,16.8µM*
CCN(CC(=O)Nc1ccc(OC)cc1)CC(=O)Nc1cccc(S(=O)(=O)N2CCOCC2)c1,.,.,.,.,0.1%
O=C(Nc1ccccc1F)c1cnccn1,8.6%,11.2%,7.0%,9.9%,-0.9%
Cc1cccnc1NC(=S)NC(=O)c1cncc(Br)c1,5.01µM*,?,13.9%,?,-11.1%
CC(O)CNc1nc2ccccc2n1-c1ncnc2sc3c(c12)CCC3 (stereo not given),?,?,-0.6%,14.1µM*,-5.4%
CCN1CCN(CCNC(=O)c2ccc3c(c2)N(Cc2ccc(F)cc2)C(=O)/C(=C/c2ccccc2)S3)CC1,15.8µM*,50.1µM*,5.5%,?,6.6%
CCOC(=O)[C@]12CCC=C1N(Cc1ccc3c(c1)OCO3)C(=O)[C@H](CC(=O)N1CCN(C(=O)c3ccco3)CC1)C2,.,.,.,.,1.8%
COc1ccc(Cc2nnc(NCCO)[nH]c2=O)cc1OC,18.4%,10.9%,.,-6.0%,5.97µM*
C[N+](C)([O-])Cc1cc(-c2ccccc2)ccc1O,.,.,-9.0%[13.5 µM],.,.
O=C(CN1CCCCC1)N=Nc1c(O)[nH]c2ccccc12,5.2%,-21.7%,12.6µM*,-10.6%,-3.4%
COc1ccc(CN2C[C@@H](CO)O[C@@H](n3cnc4c(NC5CCC5)ncnc43)C2)cc1,.,.,.,.,-6.8%
Cc1cc(-c2n[nH]c(=S)n2/N=C/c2cccc([N+](=O)[O-])c2)n[nH]1,-16.0%,-23.8%,?,-11.7%,-19.5%
Cc1ccc(NNC(=S)Nc2ccc(C(C)C)cc2)c(C)c1,11.2µM*,-8.7%,22.4µM*,?,16.8µM*
COc1cc(-c2nc3cnccn3c2Nc2ccc(C)cc2)ccc1O,-34.0%,8.5%,?,-29.8%,-1.2%
